A selection: hits, their analogues and other compounds. The true share with any hit is near 18%.
RORgamma inh – qHTS for inhibitors of ROR gamma transcriptional activity; Nuclear receptor ROR-gamma (Mus musculus), P51450; Drosophila S2 Gal4-RORgamma UAS-luciferase reporter, 20 h; Potency, µM (top dose mostly 53.6 µM), for inactives: top-dose activity change, negative = inhibition, hits mostly inhibitors; hit rate 5.4% among 310,000; AID 2551, 2010; note: potency is the fitted concentration of half-maximal effect; nearly all actives have a fitted effect of over 60% in size
Target sequence (P51450 whole entry, looked up, the tested form may be a part): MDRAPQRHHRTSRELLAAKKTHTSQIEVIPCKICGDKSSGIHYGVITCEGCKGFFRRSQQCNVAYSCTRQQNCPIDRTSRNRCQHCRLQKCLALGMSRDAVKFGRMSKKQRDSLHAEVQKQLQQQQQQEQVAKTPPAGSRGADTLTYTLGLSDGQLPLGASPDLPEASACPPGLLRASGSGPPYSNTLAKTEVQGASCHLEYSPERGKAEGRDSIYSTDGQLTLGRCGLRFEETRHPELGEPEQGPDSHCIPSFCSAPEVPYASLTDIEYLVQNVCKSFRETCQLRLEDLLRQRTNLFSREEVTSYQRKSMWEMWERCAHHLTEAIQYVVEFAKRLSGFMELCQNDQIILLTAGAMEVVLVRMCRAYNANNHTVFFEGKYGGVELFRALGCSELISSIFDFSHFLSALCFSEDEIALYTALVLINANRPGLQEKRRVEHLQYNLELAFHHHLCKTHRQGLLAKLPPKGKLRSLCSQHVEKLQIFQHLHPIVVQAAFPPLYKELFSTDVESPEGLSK
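Compounds are pin-transferred onto Drosophila Schneider cells expressing a copper-inducible Gal4–ROR gamma transactivation domain fusion. After 1 hr, copper sulfate is added to 700 uM final; luciferase is read 20 hr later.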
VP16 counter – VP16 counterscreen qHTS for inhibitors of ROR gamma transcriptional activity; Drosophila S2 Gal4-VP16 UAS-luciferase, luminescence, 20 h; Potency, µM (highest dose often 53.6 µM), for the others: at the top dose activity, negative = inhibition, actives largely listed as inhibitors; hit rate 3.5% among 310,000;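 note: Gal4-VP16 expression switched on by copper sulfate through the metallothionein promoter; potency is the fitted concentration of half-maximal effect; nearly all actives have a fitted effect of over 50% in size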
LDHA block – qHTS assay for inhibitors of human lactate dehydrogenase; L-lactate dehydrogenase A chain (Homo sapiens), P00338; purified LDHA, NADH/diaphorase-resazurin fluorescence; hits give low values; activity change, % (values are at about 110 or 230 µM); hit rate 0.15% among 480,000; in the data active = activity change below about -30%; inconclusive = mostly about -25% to -30%;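 note: plate controls were DMSO wells for no effect and wells without enzyme for full effect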
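Enzyme activity of human lactate dehydrogenase 5 (2 nM; 0.06 mM NADH, 0.2 mM pyruvate, 5 min, RT) is measured via a resazurin/diaphorase fluorescence readout of residual NADH.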
IL-1B inflam inh – qHTS for Inhibitors of Inflammasome Signaling: IL-1-beta AlphaLISA Primary Screen. THP-1 LPS/ATP IL-1B secretion, AlphaLISA, 16 h; hits give low values. activity change, % at 57.5 µM. hit rate 4.7% among 360,000; in the data active = activity change below about -50%; inconclusive = mostly about -30% to -49%
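Secreted IL-1B measured by AlphaLISA bead assay after 16 h compound exposure of THP-1 cells; compounds (final up to 57.5 uM) added 1 h before LPS (250 ng/mL) and ATP (1.25 mM) stimulation; lower signal means less secretion.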
DT40 TDP1 CPT – qHTS for Inhibitors of human tyrosyl-DNA phosphodiesterase 1 (TDP1): qHTS in cells in presence of CPT | chicken DT40 Tdp1-/-;hTDP1 cells + 20 nM CPT, ATP luminescence, 48 h | Potency, µM (highest dose often 46.2 µM), without a hit: at the top dose activity change, negative = growth inhibition, hits mostly inhibitors | AID 686979, 2013 | hit rate 12% among 420,000; note: potency is the fitted concentration of half-maximal effect; nearly all actives have a fitted effect of over 55% in size
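Cell growth measured by CellTiter-Glo luminescence after a minimum 48 h, 37 C compound exposure with 20 nM CPT in Tdp1-knockout DT40 cells stably expressing hTDP1, seeded 400/well; qHTS titration format.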
TDP1 cell noCPT – qHTS for Inhibitors of human tyrosyl-DNA phosphodiesterase 1 (TDP1): qHTS in cells in absence of CPT; DT40 Tdp1-/- hTDP1 cells, no CPT, ATP luminescence, 48 h; Potency, µM (top dose mostly 46.2 µM), for inactives: at the highest dose activity change, negative = growth inhibition, hits mostly inhibitors; hit rate 15% among 420,000; AID 686978, 2013; note: potency is the fitted concentration of half-maximal effect; nearly all actives have a fitted effect of over 55% in size
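Growth kinetics read by CellTiter-Glo luminescence after ≥48 hr at 37 °C. Cells: DT40 Tdp1-/- stably carrying human TDP1, 400 per well, compound exposure in the absence of CPT (DMSO vehicle).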
An asterisk follows results filed as active; ? = inconclusive; . = not tested or not shown; [ ] = remark or other dose. Unless noted, calls come from the whole dose curve; as a rule, active = well fitted curve in the direction sought with a large enough effect; inconclusive = small, poorly fitted or top-dose-only effect, or another doubt; inactive = no such curve, though single readings can be large; an effect the other way counts as inactive or inconclusive. Unless noted, % is set by controls: 0 for no effect and ±100 for the full control effect.

SMILES	RORgamma inh	VP16 counter	LDHA block	IL-1B inflam inh	DT40 TDP1 CPT	TDP1 cell noCPT
Cc1cc(C)cc(OCCC(=O)Nc2c(C)nn(C)c2C)c1	.	.	2.6	.	.	.
COc1ccc(-c2cc(C)no2)cc1S(=O)(=O)CCC(=O)Nc1cccc(Cl)c1	.	.	9.2	.	.	.
CCCc1nn(C)c2c(=O)[nH]c(-c3cc(S(=O)(=O)Nc4ccccc4C)ccc3OCC)nc12	.	.	-7.4	.	.	.
Cc1cc(C)c(NC(=O)CSc2nnc3[nH]c(=O)cc(-c4ccccc4)n23)c(C)c1	.	.	6.2	.	.	.
CC#CCOC(=O)c1c(C)nc2sc3c(c2c1N)CCC(O)C3 (configuration not stated)	.	.	-13.1	-9.4	?	9.2µM*
Oc1ccc(N=Nc2nc(-c3ccccc3)c(-c3ccccc3)[nH]2)cc1	12.6µM*	?	-2.6	-0.2	?	23.1µM*
Cc1nc(NC(=O)c2ccccc2)sc1C1(C)CC(c2c(Cl)cccc2Cl)=NO1 (configuration not stated)	-40.9%	-1.6%	1.5	37.9	23.1µM*	?
CCOc1ccc(NC(=O)N2CCc3ccccc3C2)cc1	3.3%	17.1%	3.6	-7.3	-18.2%	-14.5%
O=C(CCC(=O)c1ccc(F)cc1)Nc1cccc(S(=O)(=O)Nc2cccc(Cl)c2)c1	?	?	-0.2	8.1	14.6µM*	23.1µM*
Cc1ccc(NC(=O)C2(C)CCN2CCc2ccccc2)cc1O (configuration not stated)	.	.	-3.2	0.0	-24.2%	-21.4%
CCOc1ccc(S(=O)(=O)NCC(c2ccc(N(C)C)cc2)N2CCCC2)cc1 (configuration not stated)	.	.	5.8	.	?	25.9µM*
Cc1cc(C(=O)N/N=C/c2ccc(-c3ccc([N+](=O)[O-])cc3Cl)o2)n[nH]1	-28.9%	-15.1%	-1.7	-24.2	-15.8%	-29.1%
N#CC(c1ccccn1)(c1ncc(C(F)(F)F)cc1Cl)N1CCOCC1 (configuration not stated)	-7.3%	0.0%	-10.7	-4.4	-7.5%	-10.0%
CC1(C)CC(=O)C=C(c2ccc(-c3cnc4ccccc4c3)cc2)C1=O	.	.	-3.8	-4.4	?	23.1µM*
CC(CNCCCn1ccc(NC(=O)OCc2ccccc2)nc1=O)c1ccccc1 (configuration not stated)	.	.	1.1	?	23.1µM*	?
Brc1cc(-c2ccccc2)nc(-c2ccccc2)n1	.	.	-2.8	-84.3*	5.1%	-16.4%
Cc1ccc(OC(C)C(=O)Nc2ccc3nsnc3c2)cc1C (configuration not stated)	.	.	18.3	.	.	.
CCOc1ccc(NS(=O)(=O)c2cc(NC(=O)CCC(=O)c3cccs3)ccc2Cl)cc1	?	-9.0%	-4.7	-26.3	29.1µM*	?
Cc1ccc(NS(=O)(=O)c2c(C)nc3scc(C)n3c2=O)cc1Cl	.	.	-4.1	.	.	.
Cc1ccc(NS(=O)(=O)c2ccc(NC(=O)C3CCCO3)cc2)cc1 (configuration not stated)	?	17.8µM*	-3.7	2.3	?	11.6µM*
CSc1nc(N2CCN(c3ccccc3)CC2)cc(N2CCN(c3ccccc3)CC2)n1	-5.1%	5.6%	-11.4	-2.4	-0.9%	-25.3%
N#C/C(=C\c1cc([N+](=O)[O-])ccc1Cl)C(N)=O	-40.2%	-7.7%	5.6	-88.8*	2.59µM*	2.91µM*
c1ccc(Cn2ncc3c(N4CCN(c5ccccc5)CC4)ncnc32)cc1	.	.	-4.9	?	18.4µM*	16.4µM*
COC(=O)CC1Oc2ccc(C)cc2NC1=O (configuration not stated)	19.2%	17.1%	-4.8	23.4	-1.6%	4.7%
Cc1ccc[n+](CC(=O)Nc2ccc([N+](=O)[O-])cc2)c1	2.0%[1.91 µM]	?	-8.3	-79.8*	10.3µM*	20.6µM*
SMILES	RORgamma inh	VP16 counter	LDHA block	IL-1B inflam inh	DT40 TDP1 CPT	TDP1 cell noCPT
Cc1c(C(=O)NC(=S)Nc2ccc3c4c(cccc24)CC3)cccc1[N+](=O)[O-]	2.24µM*	5.01µM*	-1.8	-9.9	?	?
O=C(NC(=S)Nc1ccc(N2CCOCC2)c(Cl)c1)c1cncc(Br)c1	1µM*	0.562µM*	-10.2	14.3	-3.0%	-33.8%
CCCS(=O)(=O)N1CCN(Cc2ccccc2C(F)(F)F)CC1	-9.6%	-6.3%	-22.8	7.1	-28.0%	-15.5%
Cc1nc2nc(SCC(=O)c3ccc(F)cc3)[nH]c2cc1Br	.	.	3.8	.	.	.
CCCCn1nc(C(=O)Nc2nc(-c3cccs3)cs2)c2ccccc2c1=O	.	.	-2.8	.	.	.
COc1ccccc1-c1c(C(F)(F)F)oc2cc(OC(=O)c3cccc([N+](=O)[O-])c3C)ccc2c1=O	?	-10.8%	-2.8	6.3	20.6µM*	23.1µM*
COc1cc(OC)c2c(C)c(CC(=O)N3CCCC3)c(=O)oc2c1	.	.	-14.6	.	.	.
OCc1cc2ccc(Br)cc2[nH]1	.	.	12.3	.	.	.
O=C(NCC12CC3CC(C1)CC(CNC(=O)c1ccc(Cl)cc1)(C3)C2)c1ccc(Cl)cc1	.	.	-1.3	.	.	.
CCOC(=O)c1nc(N(CC)Cc2ccccc2)c2ccccc2n1	.	.	-2.5	.	.	.
CC(C)NC(=O)C(=O)N1CCN(c2nc(-c3ccco3)c3c(c2C#N)CCCC3)CC1	.	.	8.4	.	.	.
CCc1ccc(-c2cc(C)no2)cc1S(=O)(=O)NCCc1ccccc1	?	?	-3.0	-12.7	?	18.4µM*
CN(C(=O)c1cccc(NC(=O)Cc2cccc([N+](=O)[O-])c2)c1)C1CCCC1	.	.	-7.2	.	18.4µM*	?

Assay outcomes from PubChem BioAssay.
